# Shown are actives, neighbours in structure and some others; about 19% of the full set was active somewhere.
# Chronic BCR inh: chronic active BCR signaling inhibition; ABC-DLBCL IkBa-CBG/CBR reporter, luminescence ratio, 4 h; 340,000 tested, 0.05% active; Potency, µM (series often up to 46.1 µM), for inactives: at the highest dose activity change, negative = inhibition, hits mostly inhibitors; active means well fitted inhibition curve with a large enough effect in the signal ratio, with a control signal flat, not every such curve was filed as active; inconclusive means small, poorly fitted or top-dose-only effect, or effect the other way, or a change in a side signal; the % refers to the signal ratio;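 further: potency means the concentration at half of the fitted maximal effect; plate controls were basal doxycycline-induced cells for no effect and cells given 10 µM MG132 for full effect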
#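 TMD8 human ABC-DLBCL cells with doxycycline-inducible IκBα–green luciferase fusion and unfused red luciferase, in 0.5% FBS medium; compounds up to 46 uM, 4 h at 37C. Green/red luminescence ratio, filter-overlap corrected, fitted to concentration-response curves.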
# TDP1 cell noCPT: qHTS for Inhibitors of human tyrosyl-DNA phosphodiesterase 1 (TDP1): qHTS in cells in absence of CPT | DT40 Tdp1-/- hTDP1 cells, no CPT, ATP luminescence, 48 h | Potency, µM (highest dose often 46.2 µM), for inactives: at the top dose activity change, negative = growth inhibition, hits mostly inhibitors | 420,000 tested, 15% active; further: potency means the concentration at half of the fitted maximal effect; on the % scale 0 is the no-effect control and ±100 the full control effect; nearly all actives have a fitted effect of over 55% in size
#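 A cellular qHTS used chicken DT40 cells lacking endogenous Tdp1 but carrying stably transfected human TDP1. Compounds were applied without camptothecin, and cell growth kinetics were judged by ATP-dependent luminescence after ≥48 hr.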
# IL-1B inflam inh: inhibitors of inflammasome signaling (IL-1 beta secretion); THP-1 LPS/ATP IL-1B secretion, AlphaLISA, 16 h; hits give low values; AID 743279; activity change, % at 57.5 µM; 360,000 tested, 4.7% active; in the data active means activity change below about -50%; inconclusive means mostly about -30% to -49%; further: on the % scale 0 is the no-effect control and ±100 the full control effect
#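 Secreted IL-1B measured by AlphaLISA bead assay after 16 h compound exposure of THP-1 cells; compounds (final up to 57.5 uM) added 1 h before LPS (250 ng/mL) and ATP (1.25 mM) stimulation; lower signal means less secretion.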
# SW480 rereplic: induces DNA re-replication in SW480 colon adenocarcinoma cells. SW480 DNA re-replication, Hoechst DNA content imaging, 48 h. 340,000 tested, 1.8% active. Potency, µM (doses to about 46.1 µM), for inactives: top-dose re-replication activation, actives largely listed as activators; further: potency means the concentration at half of the fitted maximal effect; % of control where 0% means no effect; nearly all actives have a fitted effect of over 55% in size
#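 Readout is total intensity of Hoechst-stained nuclei, excited at 405 nm and collected at 500-530 nm. Compound treatment lasted 48 hr at 37 C in 5% CO2 before staining.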
# MCF10A rerep: inducers of DNA re-replication in MCF 10A breast cells | MCF 10A DNA re-replication, Hoechst nuclear intensity, 48 h | Potency, µM (series often up to 46.1 µM), without a hit: at the top dose activity, positive = re-replication, actives largely listed as activators | 350,000 tested, 2.9% active; further: potency means the concentration at half of the fitted maximal effect; % of control where 0% means no effect; nearly all actives have a fitted effect of over 50% in size
# DT40 TDP1 CPT: DT40-hTDP1 cell growth loss with CPT; chicken DT40 Tdp1-/-;hTDP1 cells + 20 nM CPT, ATP luminescence, 48 h; Potency, µM (top dose mostly 46.2 µM), for the others: at the highest dose activity change, negative = growth inhibition, hits mostly inhibitors; 420,000 tested, 12% active; AID 686979; further: potency means the concentration at half of the fitted maximal effect; on the % scale 0 is the no-effect control and ±100 the full control effect; nearly all actives have a fitted effect of over 55% in size
#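 Chicken DT40 Tdp1-/- cells complemented with human TDP1, 400 cells/well, exposed to compounds plus 20 nM camptothecin for at least 48 h at 37 C; viability read as ATP content by CellTiter-Glo luminescence.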
# * = called active by the depositor; ? = inconclusive; . = not tested or not shown; [ ] = dose if it differs, or a comment. Unless noted, the call rests on the fitted dose curve; in most records, active means well fitted curve in the direction sought with a large enough effect; inconclusive means small, poorly fitted or top-dose-only effect, or another doubt; inactive means no such curve, though single readings can be large; an effect the other way counts as inactive or inconclusive.
SMILES,Chronic BCR inh,TDP1 cell noCPT,IL-1B inflam inh,SW480 rereplic,MCF10A rerep,DT40 TDP1 CPT
COc1cccc(CNC(=O)[C@@H]2CCCN2C(=O)[C@@H]2CCCN2)c1,.,-15.6%,9.4,.,.,0.9%
COc1ccc(CN2C[C@@H](CO)O[C@@H](n3cnc4c(N5CCOCC5)ncnc43)C2)cc1,.,10.3%,-2.1,.,.,-28.2%
O=C(N[C@@H](Cc1ccccc1)C(=O)OCC(=O)N1CCOCC1)c1cccs1,?,17.6%,-23.6,-4.9%,0.6%,1.2%
Cc1cc(C)c(C(=O)/C=C/c2ccc3c(c2)OCO3)c(=O)[nH]1,-2.7%,?,-90.5*,?,?,?
COc1ccccc1N1CCN(C(=O)C2CCCN(S(=O)(=O)c3ccc4c(c3)oc(=O)n4C)C2)CC1 (configuration not stated),?,8.2µM*,4.4,-4.5%,21.4%,25.9µM*
O=S(=O)(O)c1cc(I)c(O)c2ncccc12,.,21.1µM*,.,4.5%,8.0%,21.1µM*
O=C(Cn1ncc2c3ccccc3n(Cc3ccc(Cl)cc3)c2c1=O)NC1CCCCCC1,.,-19.6%,.,.,.,3.0%
CCC(c1nnc(SCC(=O)NCCc2ccc(OC)c(OC)c2)n1Cc1ccccc1)N(C)C (configuration not stated),-0.7%,0.0%,-21.4,-5.3%,0.651µM*,-12.4%
O=C1NC[C@@H](Cc2ccc(O)cc2)N(CCc2cccc3ccccc23)C1=O,-11.5%,-12.8%,-21.4,15.6%[9.22 µM],1.4%,-2.0%
COc1cccc(C(=O)Nc2ccc(C)cc2)c1,?,-9.1%,0.0,-15.4%,-3.3%,-7.0%
COc1ccc(S(=O)(=O)N2CCC3(CC2)CC(=O)c2ccccc2O3)cc1OC,-5.2%,-10.0%,8.9,?,9.1%,-1.2%
COc1cccc(/C=C2\NC(=O)NC2=O)c1O,7.4%,16.3%,-50.4*,-10.9%,-0.7%,-7.8%
Cc1ccccc1Cn1cc(S(=O)(=O)c2ccc(Cl)cc2)c(=O)c2cc3c(cc21)OCO3,.,?,.,.,.,-14.6%
CCc1ccc2nc(N(Cc3cccnc3)C(=O)Cc3ccccc3)sc2c1,19.7%,?,.,.,.,?
Cc1c(O)ccc2c(CN3CCN(Cc4ccccc4)CC3)cc(=O)oc12,-8.8%,-19.9%,17.2,?,-10.6%,-29.1%
Cc1ccc(CC(=O)Nc2ccc(F)c([N+](=O)[O-])c2)cc1,?,0.1%,0.3,-5.0%,4.1%,?
CCc1ccc(C2=NN(c3ccc(S(N)(=O)=O)cc3)C(c3ccc(F)cc3)C2)cc1 (configuration not stated),0.4%,?,-86.7*,9.2µM*,?,18.4µM*
C[C@H]1C(=O)N(C)CCN1Cc1cn(C)nc1-c1ccc(Oc2ccccc2)cc1,?,?,31.7,-18.9%[1.84 µM],-18.4%,?
O=C(N/N=C/c1cccs1)c1n[nH]c2c1CCC2,?,3.66µM*,25.4,11.6µM*,8.2µM*,4.11µM*
CCOC(=O)c1ccccc1NC(=O)Cn1c(=O)n(Cc2ccccc2)c(=O)c2c(C)c(C)sc21,2.3%,?,65.4,-5.0%,0.6%,-24.7%
Cc1ccc(-n2c(C)nnc2SCC(=O)N(C)c2c(N)n(Cc3ccccc3)c(=O)[nH]c2=O)cc1,?,2.5%,-18.3,4.4%,-4.9%,-2.3%
O=C1CC(c2nc3ccccc3n2CCCCOc2ccccc2)CN1c1ccccc1Cl (configuration not stated),.,14.6µM*,.,.,.,10.3µM*
